Consider 42 compounds from PMC4336329 (PLoS ONE, 2015).

About 14,000 (4.5%) of roughly 310,000 compounds showed an effect of 50% or more. The effect is printed as a negative number. What follows is part of a selection rich in strong results, with near analogues and random picks from the rest.
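Also: peak tail current of the secondary pulse compared with the same well before compound.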

The experiment deals with human ether-à-go-go-related gene (hERG) potassium channel (human, UniProt Q12809). The experiment in a line: primary screen, population patch clamp on CHO cells stably expressing hERG; higher = less effect of the substance.
human ether-à-go-go-related gene (hERG) potassium channel, sequence (Q12809 whole entry, looked up): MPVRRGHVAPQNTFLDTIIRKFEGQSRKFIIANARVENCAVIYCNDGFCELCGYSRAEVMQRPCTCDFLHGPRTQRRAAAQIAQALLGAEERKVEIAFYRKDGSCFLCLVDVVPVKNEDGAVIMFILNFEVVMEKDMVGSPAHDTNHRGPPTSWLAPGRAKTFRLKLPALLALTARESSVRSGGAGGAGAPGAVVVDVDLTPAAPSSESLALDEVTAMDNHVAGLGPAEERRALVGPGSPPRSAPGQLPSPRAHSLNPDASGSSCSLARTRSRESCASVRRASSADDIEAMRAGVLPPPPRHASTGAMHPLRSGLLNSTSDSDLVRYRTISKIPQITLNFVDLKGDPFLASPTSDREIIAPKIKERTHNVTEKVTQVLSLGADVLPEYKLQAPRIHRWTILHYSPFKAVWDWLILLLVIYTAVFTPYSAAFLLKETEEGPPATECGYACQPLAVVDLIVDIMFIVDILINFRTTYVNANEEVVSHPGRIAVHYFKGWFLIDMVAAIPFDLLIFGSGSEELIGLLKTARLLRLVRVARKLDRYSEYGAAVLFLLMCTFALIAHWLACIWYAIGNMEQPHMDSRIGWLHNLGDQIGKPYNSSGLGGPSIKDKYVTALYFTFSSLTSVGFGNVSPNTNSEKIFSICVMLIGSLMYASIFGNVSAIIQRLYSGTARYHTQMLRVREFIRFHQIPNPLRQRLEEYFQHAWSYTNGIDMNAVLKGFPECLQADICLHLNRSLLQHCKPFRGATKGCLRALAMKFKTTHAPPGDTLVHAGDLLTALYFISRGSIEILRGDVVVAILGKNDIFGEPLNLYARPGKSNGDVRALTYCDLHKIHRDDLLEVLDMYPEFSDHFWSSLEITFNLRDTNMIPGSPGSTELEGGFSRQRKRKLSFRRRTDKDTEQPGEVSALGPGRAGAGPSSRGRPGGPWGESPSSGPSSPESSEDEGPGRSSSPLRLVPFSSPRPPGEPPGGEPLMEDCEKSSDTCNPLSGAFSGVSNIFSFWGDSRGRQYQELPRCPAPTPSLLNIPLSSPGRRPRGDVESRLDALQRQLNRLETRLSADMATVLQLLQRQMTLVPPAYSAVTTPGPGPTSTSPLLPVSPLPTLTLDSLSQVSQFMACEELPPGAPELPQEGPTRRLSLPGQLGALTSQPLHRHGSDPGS
For `C[C@@H](CSc1ccccc1)CN1CC[C@H](NC(=O)OCc2ccccc2)CCC1=O`, the “hERG current change (%, negative = inhibition) at 10uM” value is -44.2%.

For `Cc1c(C(=O)N2CCCCC2)c(S(=O)(=O)Nc2cccc(Br)c2)c(C)n1C`, the “hERG current change (%, negative = inhibition) at 10uM” value was -4.02%.

In the case of `COc1ccc(OC)c(-c2nc(CN3CCN(C(=O)c4ccco4)CC3)c(C)o2)c1`, the “hERG current change (%, negative = inhibition) at 10uM” value is -21.9%.

For `O=C(Nc1cccnc1Cl)C1CCCN(c2ncnc3c2nc2n3CCCCC2)C1` (stereo not drawn), the “hERG current change (%, negative = inhibition) at 10uM” value is given as -42%.

With `COc1ccc(NC(=O)C2CCCN(c3nccc(C)n3)C2)cc1` (stereo not drawn), the “hERG current change (%, negative = inhibition) at 10uM” value is on record as -3.13%.

As for `O=S(=O)(c1cccs1)N1CCc2ccccc2C1`, the “hERG current change (%, negative = inhibition) at 10uM” value is -5.63%.

For `Cc1c(C#N)c(NC(=O)CCl)n(Cc2cccs2)c1C`, the “hERG current change (%, negative = inhibition) at 10uM” value is -11.4%.

On to `CCN(C(=O)CSc1n[nH]c(-c2cccs2)n1)C1CCS(=O)(=O)C1` (stereo not drawn), for which the “hERG current change (%, negative = inhibition) at 10uM” value stood at 12.2%.

Regarding `COc1ccc(CN2CN(C3CCCC3)CSC2=S)cc1`, the “hERG current change (%, negative = inhibition) at 10uM” value is given as 2.66%.

For `CC(C)(C)c1ccc(C(=O)N2CCC(C(=O)N3CCCCC3)CC2)cc1`, the “hERG current change (%, negative = inhibition) at 10uM” value was determined as -3.01%.

Regarding `Cc1cc(C)c(CN2CCC(CO)(CCOc3ccccc3)CC2)cc1C`, the “hERG current change (%, negative = inhibition) at 10uM” value is -65.2%.

Consider `CC(C)(C)NC(=O)CCN(/N=C/c1ccccc1F)C1=NS(=O)(=O)c2ccccc21`, for which the “hERG current change (%, negative = inhibition) at 10uM” value was found to be 15.7%.

Regarding `CCCn1ncc(CN2CCC(n3nccc3NC(=O)c3ccccc3OC)CC2)c1C`, the “hERG current change (%, negative = inhibition) at 10uM” value is on record as -79.2%.

With `CCN(CCCNC(=O)CC(C(=O)N1CCc2ccccc21)n1ccnc1)c1cccc(C)c1` (stereo not drawn), the “hERG current change (%, negative = inhibition) at 10uM” value is listed as -65%.

As for `Cc1cc(=O)n(C)c(=O)n1CCCCCN1CCCC1.O=C(O)C(=O)O`, the “hERG current change (%, negative = inhibition) at 10uM” value is reported as 5.16%.

As to `COc1ccc(CNC(=O)[C@@H](NC(=O)C2CCN(C(=O)[C@@H]3CCCN3C(=O)OC(C)(C)C)CC2)C(C)C)cc1`, the “hERG current change (%, negative = inhibition) at 10uM” value came to -9.4%.

For the compound `CC(C)C(=O)NC(c1ccccc1Cl)c1c(O)ccc2ccccc12` (stereo not drawn), the “hERG current change (%, negative = inhibition) at 10uM” value was 7.79%.

Take `O=C(c1cc(-c2ccc(Cl)cc2)n[nH]1)N1CCN(C(=O)c2ccco2)CC1`: the “hERG current change (%, negative = inhibition) at 10uM” value was -68.9%.

With `COc1ccc(OC)c2sc(N(CCCN(C)C)C(=O)c3ccc(S(=O)(=O)N4CCc5ccccc5C4)cc3)nc12.Cl`, the “hERG current change (%, negative = inhibition) at 10uM” value is recorded as -8.54%.

Consider `O=S(=O)([O-])CCC[N+]1(CC#Cc2ccccc2)CCCCC1`, for which the “hERG current change (%, negative = inhibition) at 10uM” value is reported as 33.8%.

For the compound `O=C(Nc1ccccc1Cc1ccccc1)c1ccc2c(c1)SC1=NS(=O)(=O)CCN12`, the “hERG current change (%, negative = inhibition) at 10uM” value was -5.78%.

Take `CCCCC(CC)C(=O)Nc1cc(C(=O)NCCC)ccc1N1CCC2(CC1)CC(c1cccc(Br)c1)=NO2` (stereo not drawn): the “hERG current change (%, negative = inhibition) at 10uM” value is given as -7.85%.

Take `Cc1ccc(C(=O)C[n+]2cc(-c3ccccc3)n3c2CCCCC3)cc1.[Br-]`: the “hERG current change (%, negative = inhibition) at 10uM” value is -11.3%.

`C=CCN1CCN(C(=O)CCc2ccccc2)CC1`: the “hERG current change (%, negative = inhibition) at 10uM” value is 13.8%.

In the case of `Cc1ccc(S(=O)(=O)N2CCC(C(=O)OCC(=O)N(C)Cc3ccccc3)CC2)cc1C`, the “hERG current change (%, negative = inhibition) at 10uM” value stood at -12%.

With `C=C[C@]1(C)C[C@@H](OC(=O)CSCCN(CC)CC)[C@]2(C)C(C)CC[C@]3(CCC(=O)[C@H]32)[C@@H](C)[C@@H]1O` (stereo partly drawn), the “hERG current change (%, negative = inhibition) at 10uM” value is given as -61.9%.

For the compound `CCCCCCCNC(=O)C1(CC2CC(c3ccc(Cl)cc3)=NO2)CCNCC1` (stereo not drawn), the “hERG current change (%, negative = inhibition) at 10uM” value was -63.1%.

In the case of `C1CCCCC1.OCCN1CCN(C2Cc3cc(Cl)ccc3Sc3ccc(Cl)cc32)CC1` (stereo not drawn), the “hERG current change (%, negative = inhibition) at 10uM” value is 9.86%.

With `CCCC(=O)Nc1c2c(nc3ccccc13)N(c1ccccc1)CC2`, the “hERG current change (%, negative = inhibition) at 10uM” value stood at -1.55%.

On to `O=C(c1ccc(-c2ccccc2)cc1)N1CCN(c2ncccn2)CC1`, for which the “hERG current change (%, negative = inhibition) at 10uM” value is given as -5.92%.

Turning to `O=C(NC1CCSc2ccccc21)c1ccc([N+](=O)[O-])cc1` (stereo not drawn), the “hERG current change (%, negative = inhibition) at 10uM” value was -40.3%.

As to `COc1nnc(-c2ccc(C)c(S(=O)(=O)NC(C)C)c2)c2ccccc12`, the “hERG current change (%, negative = inhibition) at 10uM” value is -52.8%.

Regarding `O=C(c1ccco1)N1CCN(c2ncnc3c2oc2ccccc23)CC1`, the “hERG current change (%, negative = inhibition) at 10uM” value was -55.4%.

Turning to `COc1ccc(Cn2cc(C(=O)c3ccccc3)c(=O)c3cc(OC)ccc32)cc1`, the “hERG current change (%, negative = inhibition) at 10uM” value is -31.3%.

With `O=C(NCCNc1ccc([N+](=O)[O-])cc1)c1ccccc1Br`, the “hERG current change (%, negative = inhibition) at 10uM” value was determined as -43.3%.

As for `CCCCCc1nc2c(c3c1CCCC3)CCCC2`, the “hERG current change (%, negative = inhibition) at 10uM” value is listed as -71.7%.

As for `CCN1CCN(CC(O)COC(c2ccccc2)c2ccccc2C)CC1.O=C(O)C(=O)O` (stereo not drawn), the “hERG current change (%, negative = inhibition) at 10uM” value came out at -10.6%.

For the compound `O=C(Nc1ccc(-c2nc3ccccc3s2)cc1)C1=COCCO1`, the “hERG current change (%, negative = inhibition) at 10uM” value amounted to 22.2%.

As to `O=C(COC(=O)C1CCN(C(=O)c2ccc(Cl)cc2)CC1)c1ccco1`, the “hERG current change (%, negative = inhibition) at 10uM” value is reported as -26.2%.

Regarding `O=C(NCCCN1CCc2ccccc2C1)C1CCN(S(=O)(=O)N2CCCC2)CC1`, the “hERG current change (%, negative = inhibition) at 10uM” value came to -2.78%.

Turning to `CC1CC(C)CN(CCCNC(=O)C2CCCN(S(=O)(=O)N3CC(C)CC(C)C3)C2)C1` (stereo not drawn), the “hERG current change (%, negative = inhibition) at 10uM” value was -61%.

Regarding `Cc1ccc2c(c1)c1nnc(SCC(=O)Nc3ccc(N(C)C)cc3)nc1n2CC(=O)O`, the “hERG current change (%, negative = inhibition) at 10uM” value came to 6%.
